Experimental data published in PubChem BioAssay (NCATS).
Results filed as inconclusive are left out. Where a call stands in place of a potency, no number is given. Values without a mark were called inactive. Calls of active or inactive are those of the source. Calls follow the shape of the dose curve; as a rule, active = well fitted cell-killing curve with a large enough effect; inconclusive = small, poorly fitted or top-dose-only effect, or effect the other way; inactive = flat fitted curve, though single readings scatter.

How the values were obtained:
Assay in all cases: Primary qHTS to identify gynecologic anti-cancer compounds using libraries of approved drugs and bioactive compounds (AID 1345084); also: nearly all actives have a fitted effect of over 55% in size
[1] = test system: CAOV3; conditions: Gynecologic cancer cell panel viability, ATPlite luminescence, 48 h; series mostly up to 57.5 µM
Outline: (§1)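 Measured: luminescence after ATPlite addition (15 min, RT). Exposure: 48 h, 37 C, 5% CO2.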

[2] = test system: CASKI; conditions: Gynecologic cancer cell panel viability, ATPlite luminescence, 48 h; series mostly up to 57.5 µM
Outline: as §1

[3] = test system: Es-2; conditions: Gynecologic cancer cell panel viability, ATPlite luminescence, 48 h; series mostly up to 57.5 µM
Outline: as §1

[4] = test system: HeLa; conditions: Gynecologic cancer cell panel viability, ATPlite luminescence, 48 h; series mostly up to 57.5 µM
Outline: as §1

[5] = test system: Hek293T; conditions: Gynecologic cancer cell panel viability, ATPlite luminescence, 48 h, control line for the selectivity index; series mostly up to 57.5 µM
Outline: as §1

[6] = test system: OV90; conditions: Gynecologic cancer cell panel viability, ATPlite luminescence, 48 h; series mostly up to 57.5 µM
Outline: as §1

[7] = test system: PA-1; conditions: Gynecologic cancer cell panel viability, ATPlite luminescence, 48 h; series mostly up to 57.5 µM
Outline: as §1

[8] = test system: SKOV3; conditions: Gynecologic cancer cell panel viability, ATPlite luminescence, 48 h; series mostly up to 57.5 µM
Outline: as §1

[9] = test system: Tov-21-G; conditions: Gynecologic cancer cell panel viability, ATPlite luminescence, 48 h; series mostly up to 57.5 µM
Outline: as §1

[10] = test system: Tov112D; conditions: Gynecologic cancer cell panel viability, ATPlite luminescence, 48 h; series mostly up to 57.5 µM
Outline: as §1

[11] = test system: JEG-3; conditions: Gynecologic cancer cell panel viability, ATPlite luminescence, 48 h; series mostly up to 57.5 µM
Outline: as §1
Potency is read from the fitted curve at half-maximal effect.

SMILES	Potency [1]	Potency [2]	Potency [3]	Potency [4]	Potency [5]	Potency [6]	Potency [7]	Potency [8]	Potency [9]	Potency [10]	Potency [11]	activity change, negative = cytotoxicity [1]	activity change, negative = cytotoxicity [2]	activity change, negative = cytotoxicity [3]	activity change, negative = cytotoxicity [4]	activity change, negative = cytotoxicity [11]	activity change, negative = cytotoxicity [8]
CCN(CCNC(=O)Nc1ccccc1Br)c1cccc(C)c1	inactive	inactive	inactive	inactive	inactive	inactive	inactive	inactive	inactive	inactive	–	–	–	–	–	–	–
Cc1cc(F)c(C(=O)Nc2cccc(-c3nncn3C(C)C)n2)cc1-n1cnc(C2CC2)c1	inactive	inactive	inactive	–	inactive	inactive	inactive	inactive	inactive	inactive	inactive	–	–	–	–	–	–
C/C=C(\C)C(=O)O[C@@H]1[C@@H](C)[C@]2(O)[C@@H]3C=C(C)C(=O)[C@H]3CC(CO)=C[C@H]2C2C(C)(C)[C@@]21OC(=O)C(C)CC (some centres not stated)	inactive	inactive	0.355 µM (active)	inactive	inactive	–	inactive	inactive	inactive	inactive	–	–	–	–	–	–	–
CC(C)c1cc2c(N3CCN(C4=NCC(C)(C)S4)CC3)ncnc2s1	inactive	inactive	inactive	inactive	–	–	–	–	inactive	inactive	inactive	–	–	–	–	–	–
Cc1ccc(S(=O)(=O)NCc2ccc(C(=O)NCCN(Cc3ccccc3)C(C)C)cc2)cc1	inactive	inactive	–	inactive	inactive	–	inactive	–	inactive	inactive	inactive	–	–	–	–	–	–
CCC(C)C(=O)OC1C(C)C2(O)C(C=C(CO)CC3(O)C(=O)C(C)=CC32)C2C(C)(C)C12OC(=O)C(C)C (configuration not stated)	inactive	inactive	–	inactive	inactive	inactive	inactive	inactive	inactive	inactive	inactive	–	–	–	–	–	–
O=C(NCCCCN1CCN(c2cccc(Cl)c2Cl)CC1)c1cc2ccccc2s1	inactive	inactive	inactive	inactive	inactive	inactive	inactive	inactive	inactive	inactive	–	–	–	–	–	–	–
CC(C)(O)C(=O)N1CCN(c2ccc(C(F)(F)F)c(C3=C(c4c[nH]c5ccccc45)C(=O)NC3=O)c2)CC1	inactive	inactive	inactive	–	inactive	inactive	inactive	–	inactive	inactive	–	–	–	–	–	–	–
Cc1ccc(-c2cn3c4c(sc3n2)CCCC4)cc1	10 µM (active)	17.8 µM (active)	11.2 µM (active)	12.6 µM (active)	12.6 µM (active)	–	–	15.8 µM (active)	12.6 µM (active)	12.6 µM (active)	–	–	–	–	–	–	–
O=C(Nc1cccc([N+](=O)[O-])c1)c1cccc(S(=O)(=O)N2CCCCCC2)c1	inactive	inactive	inactive	inactive	–	–	inactive	–	inactive	inactive	inactive	–	–	–	–	–	–
COc1ccc(CN2CCN(C(=O)CCNC(=O)c3ccc(C(C)(C)C)cc3)CC2)cc1	inactive	inactive	inactive	inactive	–	inactive	–	inactive	inactive	inactive	inactive	–	–	–	–	–	–
CC12CCC(OC3OC(CO)C(O)C(O)C3OC3OC(CO)C(O)C(O)C3O)CC1CCC1C2CCC2(C)/C(=C3/COC(=O)C3)CCC12O (configuration not stated)	inactive	inactive	inactive	inactive	inactive	–	inactive	inactive	–	–	inactive	–	–	–	–	–	–
C=CC(=O)Nc1cc(-n2c(=O)ccc3cnc4ccc(-c5ccc(NS(C)(=O)=O)cc5)cc4c32)ccc1C	inactive	inactive	inactive	inactive	inactive	inactive	–	–	–	inactive	inactive	–	–	–	–	–	–
CC(C)(C)c1ccc(NC(=O)N2CCN(c3ncccc3Cl)CC2)cc1	inactive	inactive	inactive	inactive	–	–	–	22.4 µM (active)	inactive	inactive	inactive	–	–	–	–	–	–
C/C=C(/C)C(=O)OC1CC(C)(C)CC2C3=CCC4C5(C)CCC(O[C@@H]6O[C@H](C(=O)O)[C@@H](O)[C@H](O)[C@H]6O[C@@H]6O[C@H](CO)[C@H](O)[C@H](O[C@@H]7OC[C@H](O)[C@H](O)[C@H]7O[C@@H]7O[C@H](CO)[C@@H](O)[C@H](O)[C@H]7O)[C@H]6O)C(C)(C)C5CCC4(C)C3(C)C(O)C(O)C12CO (some centres not stated)	–	–	–	–	–	–	–	–	–	–	–	-23.4% [at 6.55 µM]	-3.66% [at 6.55 µM]	-27.7% [at 6.55 µM]	-5.95% [at 6.55 µM]	-6.95% [at 6.55 µM]	-5.71% [at 6.55 µM]
C/C=C(\C)C(=O)OC1C(C)C2(O)C(C=C(CO)CC3(O)C(=O)C(C)=CC32)C2C(C)(C)C12OC(C)=O (configuration not stated)	inactive	inactive	0.224 µM (active)	inactive	inactive	–	inactive	inactive	inactive	inactive	inactive	–	–	–	–	–	–
